Some test systems named below: SR leukemia; RPMI-8226 leukemia; OVCAR-8 ovarian; OVCAR-5 ovarian; OVCAR-4 ovarian; SK-OV-3 ovarian; IGROV1 ovarian; OVCAR-3 ovarian; HS 578T breast; NCI/ADR-RES ovarian; BT-549 breast; MDA-MB-435 melanoma; SW-620 colon; MCF7 breast; HCT-116 colon; HCC-2998 colon; KM12 colon; T-47D breast.
What all share (assay): NCI-60 one-dose screen, 48 h (100 = growth as untreated, 0 = no growth, -100 = all killed)
Holding throughout (conditions): 10 µM unless noted

About 83,000 compounds went through this panel and 20% of them were active in at least one assay; those are over-represented in the sample as a whole.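 Plates (96-well) were seeded with cells, treated with compound at one concentration, and incubated for 48 hours before percent growth was determined.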 Values without a mark were called inactive. Calls of active or inactive are those of the source. How the source made its calls: active means growth percent below 10; inactive means the rest.

For the compound `Oc1ccc(N=Cc2ccccc2)cc1`, the growth in the assay on SR leukemia was 30.9%; in the assay with RPMI-8226 leukemia it was 55.4%; in the assay with OVCAR-8 ovarian, 86.8%; in the assay on OVCAR-5 ovarian, 104%; in the assay with OVCAR-4 ovarian it was 79.7%; in the assay on SK-OV-3 ovarian, 119%. For the same compound, the growth is 97.1% in the assay on IGROV1 ovarian; 7.09% (active) in the assay on OVCAR-3 ovarian; 103% with HS 578T breast; 101% with NCI/ADR-RES ovarian; 70.7% in the assay with BT-549 breast; 97.8% in the assay with MDA-MB-435 melanoma. In addition, the growth is 99.9% in the assay with SW-620 colon; 84.8% in the assay on MCF7 breast; 60.8% in the assay on HCT-116 colon; 100% with HCC-2998 colon; 91.3% in the assay with KM12 colon.

With `COc1cccc(/C=C/C(=O)c2sc(Nc3ccc(O)cc3)nc2C)c1`, the growth in the assay with SR leukemia is 35.8%; with RPMI-8226 leukemia it was 4.79% (active); in the assay on OVCAR-8 ovarian, 99.4%; in the assay on OVCAR-5 ovarian, 111%; in the assay with OVCAR-4 ovarian, 96.9%; in the assay on SK-OV-3 ovarian, 103%. In addition, the growth is 88.1% in the assay on IGROV1 ovarian; 75.7% with OVCAR-3 ovarian; 103% with HS 578T breast; 99% in the assay with NCI/ADR-RES ovarian; 90.8% with T-47D breast; 88.4% in the assay with MDA-MB-435 melanoma. Besides, the growth is 110% in the assay with SW-620 colon; 72.2% with MCF7 breast; 87.4% in the assay on HCT-116 colon; 105% in the assay with HCC-2998 colon; 78.4% in the assay on KM12 colon.

Turning to `O=[N+]([O-])c1c(S(=O)(=O)O)cc2cc(S(=O)(=O)O)ccc2c1[N+](=O)[O-]`, the growth with SR leukemia is 103%; in the assay on RPMI-8226 leukemia, 109%; in the assay with OVCAR-8 ovarian, 114%; with OVCAR-5 ovarian, 97.2%; with OVCAR-4 ovarian it was 114%; in the assay on SK-OV-3 ovarian, 122%. The growth in the assay with IGROV1 ovarian was 103%; in the assay with OVCAR-3 ovarian, 104%; with HS 578T breast, 98.7%; in the assay on NCI/ADR-RES ovarian it was 102%; in the assay on T-47D breast it was 109%; with MDA-MB-435 melanoma, 105%. Also, the growth with SW-620 colon is 105%; with MCF7 breast, 97.7%; with HCT-116 colon, 98.2%; in the assay on HCC-2998 colon, 99.2%; in the assay with KM12 colon, 91.5%.

Consider `O=C(OCCCCOC(=O)n1cnc2ccccc21)n1cnc2ccccc21`, for which the growth was 84.6% with SR leukemia; 102% in the assay on RPMI-8226 leukemia; 99.7% in the assay on OVCAR-8 ovarian; 103% with OVCAR-5 ovarian; 105% in the assay with OVCAR-4 ovarian; 98.9% in the assay on SK-OV-3 ovarian. The growth was 102% in the assay with IGROV1 ovarian; 108% in the assay with OVCAR-3 ovarian; 90.2% in the assay with HS 578T breast; 105% with NCI/ADR-RES ovarian; 92.2% with T-47D breast; 103% in the assay on MDA-MB-435 melanoma. The growth with SW-620 colon is 106%; in the assay with MCF7 breast it was 96.7%; with HCT-116 colon it was 102%; in the assay with HCC-2998 colon, 111%; with KM12 colon, 104%.

On to `O=C(Nc1ccccc1)OCC1OCOC(COC(=O)Nc2ccccc2)C1OC(=O)Nc1ccccc1` (configuration not stated), for which the growth is 18.1% in the assay with SR leukemia; 40.1% in the assay with RPMI-8226 leukemia; 32% in the assay with OVCAR-8 ovarian; 52.5% in the assay on OVCAR-5 ovarian; -44.6% (active) with OVCAR-4 ovarian; 91.5% in the assay on SK-OV-3 ovarian. Further, the growth is 70.8% with IGROV1 ovarian; 28.8% in the assay on OVCAR-3 ovarian; 67.7% with HS 578T breast; 69.8% with NCI/ADR-RES ovarian; 93.5% in the assay with BT-549 breast; 11.2% with MDA-MB-435 melanoma. Besides, the growth in the assay with SW-620 colon is 8.17% (active); with MCF7 breast, 16.5%; with HCT-116 colon, -51.6% (active); with HCC-2998 colon it was 36.9%; in the assay with KM12 colon, 51.2%.

As to `Cc1ccc(C2=NN(c3ccc(S(N)(=O)=O)cc3)C(c3cn(-c4ccccc4)nc3-c3ccccc3)C2)cc1` (configuration not stated), the growth with SR leukemia is 11.7%; in the assay with RPMI-8226 leukemia, 39.7%; in the assay on OVCAR-8 ovarian, 86.3%; in the assay with OVCAR-5 ovarian, 115%; in the assay with OVCAR-4 ovarian, 105%; in the assay on SK-OV-3 ovarian, 93.4%. Further, the growth is 88.5% with IGROV1 ovarian; 56.1% in the assay with OVCAR-3 ovarian; 96.6% in the assay with HS 578T breast; 90.6% with NCI/ADR-RES ovarian; 83.7% in the assay with T-47D breast; 62.7% in the assay on MDA-MB-435 melanoma. For the same compound, the growth in the assay on SW-620 colon is 86.5%; in the assay on MCF7 breast, 55.9%; in the assay with HCT-116 colon, 83.9%; with HCC-2998 colon, 118%; in the assay on KM12 colon, 41.1%.

On to `Cc1cc(Nc2nc(-c3ccncc3)nc3ccccc23)n[nH]1`, for which the growth in the assay on SR leukemia was 18.3%; with RPMI-8226 leukemia, 91.6%; in the assay with OVCAR-8 ovarian, 101%; in the assay with OVCAR-5 ovarian, 87.1%; in the assay on OVCAR-4 ovarian it was 52.4%; with SK-OV-3 ovarian, 22.8%. The growth with IGROV1 ovarian was 16.3%; in the assay on OVCAR-3 ovarian it was 67.2%; in the assay on HS 578T breast it was 22.6%; in the assay on NCI/ADR-RES ovarian it was 86.4%; in the assay with MDA-MB-435 melanoma, 40.3%; in the assay with SW-620 colon, 78.3%. Besides, the growth in the assay with MCF7 breast was 40.2%; in the assay on HCT-116 colon, 39.3%; in the assay with HCC-2998 colon it was 72%; in the assay with KM12 colon, 18.8%.

Regarding `O=C(O)C(Cc1ccccc1)N1C(=O)/C(=C/C(Cl)=C/c2ccc([N+](=O)[O-])cc2)SC1=S` (configuration not stated), the growth with SR leukemia is 5.32% (active); in the assay with RPMI-8226 leukemia it was -6.22% (active); in the assay with OVCAR-8 ovarian, 12.1%; in the assay with OVCAR-5 ovarian it was 137%; with OVCAR-4 ovarian it was 7.24% (active); in the assay with SK-OV-3 ovarian it was 83.4%. Moreover, the growth in the assay with IGROV1 ovarian is 36.3%; in the assay on OVCAR-3 ovarian, 10.7%; in the assay with HS 578T breast it was 44.6%; in the assay with NCI/ADR-RES ovarian, 68.7%; with T-47D breast it was 1.08% (active); in the assay on MDA-MB-435 melanoma, -41.7% (active). The growth was 5.12% (active) with SW-620 colon; 26.1% in the assay on MCF7 breast; -59.5% (active) in the assay with HCT-116 colon; 3.58% (active) in the assay on HCC-2998 colon; 14.8% with KM12 colon.

Regarding `Cc1ccc2nc(SCn3nnc4ccccc4c3=O)[nH]c2c1`, the growth with SR leukemia was 112%; in the assay on RPMI-8226 leukemia, 94.4%; in the assay with OVCAR-8 ovarian, 109%; in the assay on OVCAR-5 ovarian it was 89.5%; with OVCAR-4 ovarian it was 78.4%; in the assay with SK-OV-3 ovarian, 103%. Moreover, the growth is 83.7% in the assay on IGROV1 ovarian; 104% with OVCAR-3 ovarian; 107% in the assay on HS 578T breast; 88.8% in the assay on NCI/ADR-RES ovarian; 97% in the assay on T-47D breast; 101% with MDA-MB-435 melanoma. The growth was 90.6% in the assay on SW-620 colon; 87.2% in the assay on MCF7 breast; 97.1% in the assay on HCT-116 colon; 95.5% in the assay with HCC-2998 colon; 161% with KM12 colon.

These data come from PubChem BioAssay (NCI).
